# From PubChem BioAssay
# The list is not random: actives were taken first. Their share in the collection is about 11%.
# MCF10A rerep: A quantitative high throughput screen for small molecules that induce DNA re-replication in MCF 10a normal breast cells; Potency, µM (doses to about 46.1 µM), for the others: at the top dose activity, positive = re-replication, most hits filed as activators; MCF 10A DNA re-replication, Hoechst nuclear intensity, 48 h; 350,000 tested, 2.9% active; AID 624296, 2012; further: potency means the concentration at half of the fitted maximal effect; % of control where 0% means no effect; nearly all actives have a fitted effect of over 50% in size
# Gal4-VP16 FLuc: VP16 counterscreen qHTS for inhibitors of ROR gamma transcriptional activity | Drosophila S2 Gal4-VP16 UAS-luciferase, luminescence, 20 h | Potency, µM (titrated, usually from 53.6 µM), inactives show top-dose activity, negative = inhibition, usual class: inhibitors | 310,000 tested, 3.5% active | AID 2546, 2010;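 further: Gal4-VP16 expression switched on by copper sulfate through the metallothionein promoter; potency means the concentration at half of the fitted maximal effect; on the % scale 0 is the no-effect control and ±100 the full control effect; nearly all actives have a fitted effect of over 50% in size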
# SW480 rerep: A quantitative high throughput screen for small molecules that induce DNA re-replication in SW480 colon adenocarcinoma cells; Potency, µM (series often up to 46.1 µM), for inactives: top-dose re-replication activation, most hits filed as activators; 340,000 tested, 1.8% active; SW480 DNA re-replication, Hoechst DNA content imaging, 48 h; AID 624297, 2012; further: potency means the concentration at half of the fitted maximal effect; % of control where 0% means no effect; nearly all actives have a fitted effect of over 55% in size
#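 Compounds, transferred as 23 nL by pin tool, were incubated with cells for 48 hr; DNA content per nucleus was then quantified by Hoechst staining and fluorescence plate imaging.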
# RORg inh: qHTS for inhibitors of ROR gamma transcriptional activity. Nuclear receptor ROR-gamma (Mus musculus), P51450. Drosophila S2 Gal4-RORgamma UAS-luciferase reporter, 20 h. Potency, µM (highest dose often 53.6 µM), for inactives: at the highest dose activity change, negative = inhibition, most hits filed as inhibitors. 310,000 tested, 5.4% active. AID 2551, 2010; further: potency means the concentration at half of the fitted maximal effect; on the % scale 0 is the no-effect control and ±100 the full control effect; nearly all actives have a fitted effect of over 60% in size
# Target sequence (P51450 whole entry, looked up, the tested form may be a part): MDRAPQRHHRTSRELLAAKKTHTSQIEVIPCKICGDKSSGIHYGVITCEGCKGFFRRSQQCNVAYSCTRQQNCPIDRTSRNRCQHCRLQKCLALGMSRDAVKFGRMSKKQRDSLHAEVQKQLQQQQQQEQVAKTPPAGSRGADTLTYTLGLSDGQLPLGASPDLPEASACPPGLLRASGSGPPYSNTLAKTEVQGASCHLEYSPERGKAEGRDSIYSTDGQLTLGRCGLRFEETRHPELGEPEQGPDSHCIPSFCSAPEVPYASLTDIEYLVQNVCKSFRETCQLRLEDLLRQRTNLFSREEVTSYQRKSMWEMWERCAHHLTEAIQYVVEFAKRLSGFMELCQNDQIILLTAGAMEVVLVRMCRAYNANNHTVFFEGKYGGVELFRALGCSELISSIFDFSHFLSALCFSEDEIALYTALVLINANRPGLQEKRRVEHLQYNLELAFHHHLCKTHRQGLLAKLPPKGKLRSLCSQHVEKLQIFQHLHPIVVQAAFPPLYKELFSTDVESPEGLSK
#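 Stable Schneider cell line, Gal4 DNA-binding domain fused to ROR gamma, UAS-luciferase. Cmpd 1 hr RT → CuSO4 700 uM final → 20 hr RT → luciferase reagent 10 min → luminescence.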
# IL-1B inflam inh: qHTS for Inhibitors of Inflammasome Signaling: IL-1-beta AlphaLISA Primary Screen; THP-1 LPS/ATP IL-1B secretion, AlphaLISA, 16 h; stronger effect = lower value; activity change, % at 57.5 µM; AID 743279, 2014; 360,000 tested, 4.7% active; in the data active means activity change below about -50%; inconclusive means mostly about -30% to -49%; further: on the % scale 0 is the no-effect control and ±100 the full control effect
#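 Secreted IL-1B measured by AlphaLISA bead assay after 16 h compound exposure of THP-1 cells; compounds (final up to 57.5 uM) added 1 h before LPS (250 ng/mL) and ATP (1.25 mM) stimulation; lower signal means less secretion.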
# Active calls of the source: *; i = inactive; ? = inconclusive; . = no result given; [ ] = remark or other dose. Unless noted, the call rests on the fitted dose curve; in most records, active means well fitted curve in the direction sought with a large enough effect; inconclusive means small, poorly fitted or top-dose-only effect, or another doubt; inactive means no such curve, though single readings can be large; an effect the other way counts as inactive or inconclusive.
SMILES,MCF10A rerep,Gal4-VP16 FLuc,SW480 rerep,RORg inh,IL-1B inflam inh
COc1ccc2nc(-c3cccc(N)c3)[nH]c2c1,4%,13µM*,1%,?,-28
O=C1[O][Bi][O]c2ccccc21,1%,3%,-4%,-16%[10 µM],.
CC(OC(=O)c1cccc(-n2cnnn2)c1)C(=O)NCc1ccccc1 (stereo not given),-1%,.,-72%,.,11
COC(=O)c1cc(OC)c(OC)cc1NC(=S)Nc1cccc(Cl)c1,-1%,6.3µM*,1%,4µM*,?
CCOc1cc(/C=C\[N+](=O)[O-])ccc1OCC(=O)N1CCOCC1,6.5µM*,5.6µM*,26%,4.5µM*,-107*
COCCNC(=O)c1cccc(OC2CCN(Cc3ccc(C(=O)OC)cc3)CC2)c1,?,-12%,-2%,-2%,-16
COc1ccc(OC)c(/C=C/C(=O)Nc2cccc(S(=O)(=O)N3CCCC3)c2)c1,23µM*,15%,14%,22%,-19
CC(/C=N/N1CCN(c2ccc(C)cc2)CC1)=C\c1ccccc1,?,3%,0%,-18%,-17
O=C(CN1CCN(C(=O)c2ccco2)CC1)Nc1cc(S(=O)(=O)N2CCCC2)ccc1Cl,.,.,.,.,-16
CCn1c(-c2cc(-c3cccc(OC)c3)nc3ccccc23)n[nH]c1=S,0%,?,1%,5µM*,-6
CC(=NNC(=O)c1ccncc1)c1ccccc1O,18µM*,.,0.58µM*,.,156
CN(CC(=O)Nc1cccc(F)c1)C(=O)c1ccccc1CCc1ccccc1,?,.,1%,.,0
Cc1ccc(S(=O)(=O)N2CCOCC2)cc1C(=O)NC(=S)N1CC(C)CC(C)C1 (stereo not given),-10%,5µM*,4%,1.6µM*,-12
C=C(C)CNC(=S)N/N=C1\CCCCc2ccccc21,14%,1.8µM*,1%,1.4µM*,26
O=C(CNC(=O)c1ccc(Br)cc1)NCc1cccnc1,0%,3%,-18%,-4%,20
COc1ccc(/C=C2/C(=O)ON=C2C)cc1Br,-13%,7%,-6%,-1%,-88*
CC(=O)c1ccc(Nc2nc(-c3ccccc3)nc3ccccc23)cc1,?,.,4%,.,-60*
Cn1cccc1C(=O)NCCc1ccc(Cl)cc1,-5%,15%,-4%,?,-12
COc1ccccc1CNC(=O)c1nn(C)c2c1CS(=O)(=O)c1ccccc1-2,4%,0%,-5%,21%,-5
Nc1c2c(nc3ccc(Br)cc13)N(Cc1ccccc1)CC2,?,4%,16%,?,?
COc1cc(CN2CCN(S(=O)(=O)c3ccccc3)CC2)cc(OC)c1OC,0%,14%,1%,12%,12
CC(C)=CCSc1nnc([C@@H](NC(=O)OC(C)(C)C)C(C)C)o1,-1%,20%,17%,-19%,0
C/C(=N\NC(=S)NC1CCCCC1)c1ccc(O)cc1,5%,?,0%,4.5µM*,?
CCCC[C@@H](CN[C@H](C)CNC)NCC1CCC(C(C)(C)C)CC1 (stereo not given in full),?,-24%,-8%[9.22 µM],11µM*,-67*
COC(=O)[C@]12CCCCC=C1N(CCc1ccc(OC)c(OC)c1)C(=O)[C@H](CC(=O)NCc1cccs1)C2,.,.,.,.,-29
SMILES,MCF10A rerep,Gal4-VP16 FLuc,SW480 rerep,RORg inh,IL-1B inflam inh
CCOC(=O)c1ccc(C(=O)OCC)c(NC(=S)Nc2ccc([N+](=O)[O-])cc2OC)c1,8%,2.8µM*,2%,2.2µM*,25
COc1ccccc1NC(=S)NNC(=O)c1nn(C)cc1Cl,4%,?,-8%,10µM*,0
FC(F)(F)c1cc(-c2ccccc2)nc(-n2cc(Cl)cn2)n1,3%,2%,-11%,0%,?
O=[N+]([O-])c1ccc(OCCCCN2CCc3ccccc3C2)cc1,14%,-4%,7%,8%,?
O=C(NNC1=C(C(=O)C(F)(F)F)CCC1)c1cccc(Cl)c1,?,?,?,?,73
COC(=O)c1ccc(/C=C/c2nc3ccccc3c(=O)[nH]2)cc1,2%,?,-4%,?,3
Oc1cccc(C(O)CNCc2ccc(OCc3ccc(Cl)cc3Cl)cc2)c1 (stereo not given),15µM*,-28%,?,11%,-91*
COc1ccc(C2=Nc3ccccc3N(C(=O)c3ccncc3)C2C(=O)NC(C)(C)C)cc1 (stereo not given),.,.,.,.,0
CS(=O)(=O)NCCNc1ncc(C(F)(F)F)cc1Cl,-3%,-7%,-5%,16%,-1
Cc1ccc2cc(CN(Cc3ccc4c(c3)OCO4)Cc3nnnn3Cc3ccco3)c(=O)[nH]c2c1,?,14%,-7%[9.22 µM],-20%,-53*
O=C(Nc1cccc(Cl)c1)c1cc(S(=O)(=O)NCCc2ccc(Cl)cc2)ccc1F,25%,10µM*,-25%,?,-65*
O=C(CNC(=O)C1CCCCC1)Nc1cc(Cl)ccc1Cl,11%,-4%,-11%,11%,89
CCOc1cccc(/C=N/NC(=S)Nc2cc(S(=O)(=O)N3CCOCC3)ccc2N2CCOCC2)c1O,?,10µM*,?,?,-15
CC1=NN(C(=O)COc2ccc(C)c(C)c2)C(O)(c2ccc(Cl)cc2)C1 (stereo not given),?,16µM*,-5%,7.1µM*,-15
Cc1cc(C)c(C)c(OCC(=O)NCC2CCCO2)c1 (stereo not given),-185%[0.0737 µM],-10%,-2%,-29%,-5
COc1ccc(S(=O)(=O)N2CCCCC2)cc1NC(=O)C1CC(=O)N(Cc2ccco2)C1 (stereo not given),-1%,.,-1%,.,-1
O=C(NCc1ccc(F)cc1)c1cc(C2CCCCN2S(=O)(=O)Cc2ccccc2)on1 (stereo not given),.,.,.,.,-29
Cc1nc(N2CCN(c3ccccc3O)CC2)c2c(-c3ccccc3)csc2n1,13µM*,2%,?,?,-62*
CC1=NN(C(N)=S)C(=O)C1N=Nc1c(Br)cc(Br)cc1Br (stereo not given),?,1.3µM*,16%[1.84 µM],1.4µM*,8
COc1ccc(/C=N\NC(=O)c2ccc(F)cc2)cc1COc1cc(F)ccc1[N+](=O)[O-],3%,?,?,?,i
CCOc1ccc(/C=C2\SC(=S)N(CC(=O)N(CCO)C(C)(C)C)C2=O)cc1,1%,11µM*,2%,7.1µM*,-123*
